Assay results reported in PubChem BioAssay AID651640 (Broad Institute, 2012).
Where “and” joins values, the source holds several entries; their conditions need not be identical. Identical values can stand only once. Screen size: about 350,000 compounds; about 6,000 (1.7%) were called active. Not shown: some 5% with an inconclusive outcome. Rule as the data show it: active = CPE inhibition above about 20% (passing the limit was not always enough); inconclusive = no clear call, values can overlap the other calls; tested in BHK-21 cells. For the sample, actives were picked, then their nearest neighbours and some compounds at random. Some structures have more than one record in an assay (separate samples or runs), and their calls can disagree.

assay: protection of cells from dengue 2 killing – plate reader, single concentration, primary screen (AID 651640); conditions: DENV2-infected cells, cytopathic effect rescue, at 9.99 µM, stronger effect = higher value;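 also: 0% = median of neutral control wells and 100% = median of positive control wells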

Structure (SMILES)	CPE inhibition
CN1c2ccc(-c3cccc(F)c3)cc2[C@@H]2[C@@H](CCN2C(=O)Nc2ccccc2F)[C@@H]1CO	-9.74% (inactive)
O=C(CN1CCOCC1)N[C@@H]1CC[C@H](CCNS(=O)(=O)c2ccccc2F)O[C@H]1CO	28.5% (active)
C[C@H](CO)N1C[C@H](C)[C@@H](CN(C)C(=O)c2cnccn2)Oc2ncc(Br)cc2C1=O	17.4% (inactive) and 62.5% (active)
COC(=O)c1c(-c2ccc(OC)cc2)c2c(c3c4ccccc4n(S(=O)(=O)c4ccc(C)cc4)c13)C(=O)N(C)C2	2.43% (inactive)
O=C(C[C@H]1CC[C@@H]2[C@H](COC[C@H](O)CN2S(=O)(=O)c2ccc(F)cc2)O1)NCCN1CCCCC1	-7.98% (inactive)
COc1ccc(NC(=O)N(C)C[C@@H]2Oc3c(NC(=O)Nc4cccc5ccccc45)cccc3C(=O)N([C@@H](C)CO)C[C@H]2C)cc1	23.2% (active)
C[C@H]1CN([C@@H](C)CO)C(=O)c2cccc(NS(=O)(=O)c3ccc(F)cc3)c2O[C@@H]1CN(C)Cc1ccncc1	0.612% (inactive)
O=C(c1cnccn1)N1CC2(C1)[C@H](c1ccccc1)[C@H](CO)N2C(=O)c1ccccc1	-6.13% (inactive)
C[C@@H]1CN([C@@H](C)CO)C(=O)c2cc(NC(=O)Cc3ccccc3)ccc2O[C@@H]1CN(C)CC1CCCCC1	2.75% (inactive)
CN(C)C(=O)[C@@H]1[C@@H](CO)[C@@H]2Cn3c(cccc3=O)[C@H]1N2C(=O)c1ccc(F)cc1	2.89% (inactive)
CNC(=O)C[C@@H]1CC[C@H]2[C@H](COc3ccc(NC(=O)C4CC4)cc3C(=O)N2C)O1	-4.01% (inactive)
C[C@H]1CN([C@@H](C)CO)C(=O)c2cccc(NC(=O)c3cnccn3)c2O[C@@H]1CN(C)Cc1ccc(Oc2ccccc2)cc1	2.15% (inactive)
C[C@@H]1CN([C@@H](C)CO)C(=O)c2cccc(NC(=O)Nc3ccc4c(c3)OCO4)c2O[C@@H]1CN(C)C(=O)Nc1ccc(F)cc1	16.1% (inactive)
COc1ccc(C#Cc2ccc3c(c2)[C@]2(C(=O)N3)[C@H](C(=O)N3CCCCCCC3)[C@H]3C(=O)O[C@H](c4ccccc4)[C@H](c4ccccc4)N3[C@@H]2c2ccc(O)cc2)cc1	16.4% (inactive)
O=C(C1CCCC1)N1[C@H](CO)[C@@H](c2ccccc2)C12CN(CCC(F)(F)F)C2	-3.05% (inactive)
COc1ccc2cc(-c3[nH]ncc3CNCCn3nc(C)cc3C)ccc2c1	22.2% (active)
CC1(C)S[C@@H]2[C@H](NC(=O)COc3ccccc3)C(=O)N2C1C(=O)OCc1ccccc1 (stereo not given in full)	9.26% (inactive)
O=C1CN(S(=O)(=O)c2ccccc2)C[C@H]2[C@H](c3ccc(C4=CCCC4)cc3)[C@@H](CO)N12	-1.48% (inactive)
CNC[C@@H]1Oc2cc(C#CCC3CCCC3)ccc2S(=O)(=O)N([C@H](C)CO)C[C@H]1C	18.9% (inactive)
COc1ccc(CNC(=O)C[C@H]2C[C@H](C(=O)N3CCOCC3)[C@@]3(CCC4CCCC4)c4[nH]c5ccc(Cl)cc5c4CCN3C2=O)cc1OC	0.122% (inactive)
C[C@H](O)C#Cc1cnc2c(c1)C(=O)N([C@H](C)CO)C[C@@H](C)[C@@H](CN(C)C(=O)Nc1ccc(C(F)(F)F)cc1)O2	-2.9% (inactive)
C[C@H]1CCCCO[C@H](CN(C)C(=O)CCC(F)(F)F)[C@@H](C)CN([C@@H](C)CO)C(=O)c2cc(NC(=O)Nc3ccc4c(c3)OCO4)ccc2O1	-12.5% (inactive)
O=C(NCCCN1CCCCC1)C1CC(=O)N(CCc2ccccc2)C1 (stereo not given)	4.06% (inactive)

Structure (SMILES)	CPE inhibition
O=C(NC1CCCCC1)C1CCCN(S(=O)(=O)c2ccc(Br)s2)C1 (stereo not given)	2.35% (inactive)
CCCC#Cc1ccc2c(c1)O[C@H](CN(C)C(=O)c1ccncc1)[C@H](C)CN([C@H](C)CO)S2(=O)=O	-4.65% (inactive)
O=C([C@@H]1[C@@H](CO)[C@@H]2Cn3c(ccc(-c4cncnc4)c3=O)[C@@H]2N1C(=O)C1CCC1)N1CCCCC1	-0.056% (inactive)
CC(C)(C)[S@@](=O)N1Cc2cc(C(=O)N3CCOCC3)nc(-c3cccc(-c4ccc(C#N)cc4)c3)c2[C@H]1CCO	-2.86% (inactive)
C[C@H](CO)N1C[C@H](C)[C@H](CN(C)C)Oc2cc(C#Cc3ccccc3F)ccc2S1(=O)=O	-8.31% (inactive)
C[C@@H]1CCCCO[C@@H](CN(C)C(=O)C2CCCCC2)[C@H](C)CN([C@H](C)CO)C(=O)c2cc(NC(=O)CCC(F)(F)F)ccc2O1	74.2% (active)
CCOC(=O)/C=C/c1ccc(C(F)(F)F)cc1S(=O)(=O)NC(C)(C)C	23.6% (active)
CCCCNc1c(-c2ccc(OC)c(Sc3ccc(OC)cc3)c2)nc2ccc(Cl)cn12	30.7% (active)
COc1ccc2c3c(n(C)c2c1)[C@@H](CO)N(C(=O)c1ccc(F)cc1)CC31CN(C(=O)c2ccc(F)cc2)C1	2.03% (inactive)
CC(C)(C)[S@@](=O)N1Cc2cc(C(=O)N3CCCCC3)nc(-c3cccc(-c4cccc(C#N)c4)c3)c2[C@H]1CCO	-1% (inactive)
COc1ccc(C#Cc2cnc3c(c2)C(=O)N([C@@H](C)CO)C[C@H](C)[C@@H](CN(C)C(C)=O)O3)cc1	2.83% (inactive)
C[C@H](CO)N1C[C@H](C)[C@H](CN(C)C)Oc2ncc(C#Cc3ccc(F)cc3)cc2C1=O	-5.08% (inactive) and 2.36% (inactive)
C[C@@H]1CN([C@H](C)CO)C(=O)c2cc(NC(=O)CCN3CCOCC3)ccc2O[C@H]1CN(C)Cc1ccc(Oc2ccccc2)cc1	25.3% (active)
COc1ccccc1S(=O)(=O)N1CC[C@@H]2[C@H](CO)Nc3ccc(-c4ccccc4F)cc3[C@@H]21	-1.18% (inactive)
CN(C)C(=O)CCc1ccc2c3c([nH]c2c1)[C@]1(CCC2CCCC2)[C@@H](C(=O)N2CCOCC2)C[C@H](CC(=O)NCc2ccco2)C(=O)N1CC3	-10.7% (inactive)
COC(=O)C[C@@H]1C[C@H]2c3cc(NC(=O)NC4CCCC4)ccc3O[C@H]2[C@H](CO)O1	0.692% (inactive)
COc1ccc(NC(=O)Nc2ccc3c(c2)C(=O)N([C@@H](C)CO)C[C@H](C)[C@@H](CN(C)Cc2ccc4c(c2)OCO4)O3)cc1	31.5% (active)
O=C1CCC/C=C\C[C@@H](CC(=O)N(CCO)Cc2ccccc2)C(=O)NCCO1	-1.93% (inactive)
CC=Cc1ccc2n(c1=O)C[C@@H]1[C@@H](CO)[C@H](C(=O)NCCc3ccccc3)N(C(C)=O)[C@H]21 (mixture of isomers)	-2.04% (inactive)
Cc1cccc(Oc2c([N+](=O)[O-])c(=O)n(C)c3ccccc23)c1	-2.07% (inactive)
O=C(NCc1ccccc1)C1=C[C@@H](C2CCCCC2)C[C@@H](OCc2ccc(CO)cc2)O1	-6.36% (inactive) and 1.63% (inactive)
COc1cccc(C(=O)NCCSc2ccc(Br)cc2)c1	14.3% (inactive)
